{"source": "ChEMBL document CHEMBL4888484", "about": "“Replenishing the malaria drug discovery pipeline: Screening and hit evaluation of the MMV Hit Generation Library 1 (HGL1) against asexual blood stage Plasmodium falciparum ,using a nano luciferase reporter read-out” (2022)", "note": "In all, about 150,000 compounds went through this assay and about 540 (0.36%) showed an effect of 50% or more. The sample holds strong results, similar compounds and a random draw of the others, so the mix is not that of the screen."}
{"tested_on": "Plasmodium falciparum", "test": "Primary screen in NF54 nanoGlo assay, in single point, at 2uM, 72h; a lower Z score goes with more inhibition", "type": "functional, Erythrocyte", "details": "timepoint 72 hour", "units": {"% Inhibition": "%"}}
{"smiles": "Nc1nnc(N[C@H]2COc3ccccc32)[nH]1", "% Inhibition": 0, "Z score": 0.03}
{"smiles": "Cc1ccc(C)c(N/C(=N\\OCc2ccc(Cl)cc2)c2nonc2N)c1", "% Inhibition": -1, "Z score": 0.28}
{"smiles": "O=C1[C@@H]2C(c3ccccc3Cl)=NO[C@@H]2C(=O)N1c1ccc2ccccc2c1", "% Inhibition": -9, "Z score": 1.2}
{"smiles": "CCOc1ccc(-c2nc(Cn3ccnn3)co2)cc1", "% Inhibition": -6, "Z score": 1.08}
{"smiles": "CCCN1CCC(NCc2ccc(-c3cccc(Cl)c3Cl)o2)CC1", "% Inhibition": 55, "Z score": -11.87}
{"smiles": "Cc1nc2c(c(NC(=O)Cc3ccccc3)nn2C)c(C)c1Cl", "% Inhibition": -8, "Z score": 0.76}
{"smiles": "CCOC1(c2nc(Cc3conc3C)no2)CCCC1", "% Inhibition": 6, "Z score": -0.78}
{"smiles": "Cc1[nH]ncc1CCCNCc1cccc(O)c1", "% Inhibition": 39, "Z score": -0.35}
{"smiles": "NC(=O)C1CCN(C(=O)Cc2ccc(-c3ccccc3)cc2)CC1", "% Inhibition": -4, "Z score": 0.36}
{"smiles": "COc1cc(F)c(C(C)NC2C[C@@H]3COC[C@H]23)cc1OC", "note": "(stereo partly specified)", "% Inhibition": -1, "Z score": 0.15}
{"smiles": "CCCNS(=O)(=O)c1ccc(C(=O)N2C[C@H]3CC[C@@H](C2)N(C)C3)cc1", "% Inhibition": -7, "Z score": 1.2}
{"smiles": "COCC(C)(C)c1noc(-c2ccc(C(F)(F)F)c(=O)[nH]2)n1", "% Inhibition": -6, "Z score": 0.62}
{"smiles": "Cc1nn(C(F)F)cc1-c1ccc(C(=O)N[C@H]2CCCC[C@@H]2O)cc1", "% Inhibition": 1, "Z score": -0.28}
{"smiles": "CC(NC(CC1CCC1)c1ccccc1)c1cn(C)nn1", "note": "(stereo unspecified)", "% Inhibition": 6, "Z score": -0.82}
{"smiles": "NC1CC(c2cc(N3CCCCCCCC3)ncn2)C1", "note": "(stereo unspecified)", "% Inhibition": -23, "Z score": 2.99}
{"smiles": "OC1(c2csc(CN3CCOCC3)n2)CCN(Cc2ccccn2)CC1", "% Inhibition": -9, "Z score": 1.39}
{"smiles": "CC(C)[C@H](NC(=O)Nc1cc(Cl)ccc1Cl)c1ncc[nH]1", "% Inhibition": -5, "Z score": 0.62}
{"smiles": "Cc1cc(CN(C)c2ccnc3cc(Br)cnc23)no1", "% Inhibition": 12, "Z score": -0.99}
{"smiles": "COc1ccc([C@@H]2C=C(c3ccc(Cl)cc3)N=C3NC(NC(=O)c4ccccc4OC)=NN32)cc1", "% Inhibition": 96, "Z score": -8.52}
{"smiles": "c1ccc(-c2nc(CN3CCCCCCC3)cs2)cc1", "% Inhibition": -10, "Z score": 1.49}
{"smiles": "CC(C)Oc1ccccc1[C@H]1Nc2ccccc2C(c2ccccc2)(c2ccccc2)O1", "% Inhibition": -1, "Z score": 0.21}
{"smiles": "Cc1nc(N2C(=O)N(C)C3(CCCC3)C2=O)oc1C", "% Inhibition": 3, "Z score": -0.31}
{"smiles": "Cc1ccc(-c2nnc(N3CCC4(CCOC4)C3)n2CC2CCCO2)s1", "note": "(stereo unspecified)", "% Inhibition": -3, "Z score": 0.32}
{"smiles": "CCCC(O)(CCC)CC(=O)N1CCN(C(=O)OCC)CC1", "% Inhibition": -7, "Z score": 0.63}
{"smiles": "FC(F)(F)[C@H]1CCCN(c2nc(-c3cccnc3)nc3ccccc23)C1", "% Inhibition": 8, "Z score": -0.64}
{"smiles": "CCN(C)C1(CNC(=O)c2ccc(-c3cnccn3)cc2)CCCC1", "% Inhibition": -14, "Z score": 2.04}
{"smiles": "CCOc1cc(CNC2CCCC2)cc(Br)c1OCC(=O)Nc1ccccc1OC", "% Inhibition": -12, "Z score": 1.42}
{"smiles": "C[C@@]1(C(=O)NCc2ccccc2)Cn2nc(-c3ccccc3)cc2C(=O)N1c1ccc2c(c1)OCCO2", "% Inhibition": 52, "Z score": -8.25}
{"smiles": "COc1cccc(N2C(=O)C[C@]3(CC3(c3ccccc3)c3ccccc3)C2=O)c1", "% Inhibition": 35, "Z score": -0.08}
{"smiles": "Cc1ccc(Oc2nc(N3CCOCC3)nc3c2CN(S(=O)(=O)c2cccc(Cl)c2)CC3)cc1", "% Inhibition": 8, "Z score": -1.2}
{"smiles": "O=C(N[C@@H]1C[C@H]1C1CCCCC1)N1CCC(N2CCCCC2)C1", "note": "(stereo partly specified)", "% Inhibition": -9, "Z score": 1.45}
{"smiles": "Cc1noc(C)c1CN1C[C@@H]2Oc3cc(F)ccc3C(=O)N(C)[C@@H]2C1", "% Inhibition": 91, "Z score": -10.61}
{"smiles": "Nc1nc(C2CC(N)C2)cc(N2CCC(Oc3ccccc3Cl)CC2)n1", "note": "(stereo unspecified)", "% Inhibition": 50, "Z score": -7.79}
{"smiles": "Cc1ccc(C(F)(F)C(=O)NCCC(=O)NS(C)(=O)=O)cc1", "% Inhibition": 57, "Z score": -7.27}
{"smiles": "CN(C)Cc1ccc(O)c(CCc2ccccc2)n1", "% Inhibition": 64, "Z score": -4.36}
{"smiles": "Cc1ccc(C(=O)N2CCCC(C(=O)N3CCCC(c4nnc5ccccn45)C3)C2)cc1", "note": "(stereo unspecified)", "% Inhibition": -7, "Z score": 1.13}
{"smiles": "CC1CN(C(=O)CN(C)c2cnccn2)CC(C)O1", "note": "(stereo unspecified)", "% Inhibition": -5, "Z score": 0.83}
{"smiles": "C[C@@]1(C(=O)N2CCN(c3ccccc3F)CC2)Oc2ccccc2NC1=O", "% Inhibition": 1, "Z score": -0.16}
{"smiles": "Oc1ccccc1-c1cnc(C(F)(F)F)s1", "% Inhibition": 93, "Z score": -17.09}
{"smiles": "CN(c1ccc2c(c1)CCO2)S(C)(=O)=O", "% Inhibition": 13, "Z score": -1.53}
{"smiles": "CCOc1ccc2nc(CN(C)[C@@H]3CCCC[C@@H]3O)ccc2c1", "% Inhibition": -18, "Z score": 1.9}
{"smiles": "CCc1ncc(CN2CCC[C@H](NC(=O)CN3CCOC3=O)CC2)cn1", "% Inhibition": 9, "Z score": -1.74}
{"smiles": "O=C(COc1ccc(Cl)cc1)NC1CCN(Cc2ccccc2)CC1", "% Inhibition": -10, "Z score": 0.93}
{"smiles": "N#Cc1cccc(CN2Cc3nc[nH]c3C[C@H]2C(=O)NCc2ccco2)c1", "% Inhibition": -5, "Z score": 0.75}
{"smiles": "COc1ccc(-c2cc3c(=O)n(CCNC(=O)Cc4ccc(F)cc4)ccn3n2)cc1", "% Inhibition": -7, "Z score": 1.17}
{"smiles": "CCCN(CCC)C(=O)CN1CCN(Cc2ccc3c(c2)CCO3)CC1", "% Inhibition": -11, "Z score": 1.43}
{"smiles": "Cc1ccc(-c2nnc(-c3nc(NCc4ccc(F)cc4)c4ccccc4n3)o2)cc1", "% Inhibition": -11, "Z score": 2.05}
{"smiles": "CC1(C)CN(Cc2nnc(C3CC3)o2)CCN1Cc1ccccc1", "% Inhibition": -3, "Z score": 0.43}
{"smiles": "O=C(N1CCCN(C2CCC2)CC1)C1(c2ccccc2)CCOCC1", "% Inhibition": -14, "Z score": 2.36}
{"smiles": "Cc1cc(-c2ccccc2)[n+]2ccccc2n1", "% Inhibition": -15, "Z score": 2.36}
{"smiles": "CNC(=O)[C@@H]1CCCN1C(=O)CNC(=O)c1cccc2c1OCC2", "% Inhibition": -5, "Z score": 0.71}
{"smiles": "Cc1ccc(S(=O)(=O)N2CCO[C@@H](COc3ccccc3)C2)c(C)c1NS(C)(=O)=O", "% Inhibition": 0, "Z score": 0.05}
{"smiles": "Clc1ccc(COc2ccc(Br)cc2CNc2ccc(-c3nc4ccccc4o3)cc2)c(Cl)c1", "% Inhibition": -39, "Z score": 4.57}
